Laboratory results: PMC4336329 (PLoS ONE, 2015)
About 14,000 (4.5%) of roughly 310,000 compounds showed an effect of 50% or more. Effects have a minus sign here. For the sample, strong results were picked, then their nearest neighbours and some compounds at random.

Molecular target: human ether-à-go-go-related gene (hERG) potassium channel (human, UniProt Q12809)
Assay: primary screen, population patch clamp on CHO cells stably expressing hERG; higher = less effect of the substance
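Also: peak tail current of the secondary pulse compared with the same well before compound.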

Chain of human ether-à-go-go-related gene (hERG) potassium channel (Q12809 whole entry, looked up): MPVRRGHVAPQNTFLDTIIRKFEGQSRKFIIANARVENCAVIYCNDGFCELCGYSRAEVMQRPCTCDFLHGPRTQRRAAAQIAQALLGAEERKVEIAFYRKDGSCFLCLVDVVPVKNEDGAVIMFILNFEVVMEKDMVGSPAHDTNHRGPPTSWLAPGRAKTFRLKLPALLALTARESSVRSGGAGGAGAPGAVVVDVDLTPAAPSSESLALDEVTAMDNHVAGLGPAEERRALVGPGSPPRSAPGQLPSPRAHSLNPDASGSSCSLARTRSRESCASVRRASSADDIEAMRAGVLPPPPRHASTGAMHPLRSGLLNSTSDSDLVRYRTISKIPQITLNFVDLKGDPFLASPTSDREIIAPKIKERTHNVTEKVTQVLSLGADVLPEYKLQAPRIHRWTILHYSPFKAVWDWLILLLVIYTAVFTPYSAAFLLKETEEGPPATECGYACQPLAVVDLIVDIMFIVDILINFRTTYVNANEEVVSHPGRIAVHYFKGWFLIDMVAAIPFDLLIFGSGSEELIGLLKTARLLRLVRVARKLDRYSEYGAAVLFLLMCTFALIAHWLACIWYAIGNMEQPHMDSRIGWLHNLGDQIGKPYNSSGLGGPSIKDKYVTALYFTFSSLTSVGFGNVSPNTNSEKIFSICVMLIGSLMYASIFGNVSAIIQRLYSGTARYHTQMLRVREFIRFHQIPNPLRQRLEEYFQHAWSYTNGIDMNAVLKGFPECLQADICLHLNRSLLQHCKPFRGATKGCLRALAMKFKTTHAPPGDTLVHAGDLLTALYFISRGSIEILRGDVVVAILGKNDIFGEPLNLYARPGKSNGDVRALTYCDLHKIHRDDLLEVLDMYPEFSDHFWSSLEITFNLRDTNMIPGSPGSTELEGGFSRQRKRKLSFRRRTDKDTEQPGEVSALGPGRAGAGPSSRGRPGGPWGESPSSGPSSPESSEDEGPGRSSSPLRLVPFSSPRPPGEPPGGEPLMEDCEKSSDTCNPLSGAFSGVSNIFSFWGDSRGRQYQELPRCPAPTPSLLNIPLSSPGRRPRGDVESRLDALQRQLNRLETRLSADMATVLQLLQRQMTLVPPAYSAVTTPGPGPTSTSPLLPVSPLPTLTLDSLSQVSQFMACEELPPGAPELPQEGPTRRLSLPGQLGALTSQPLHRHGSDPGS

| Structure (SMILES) | hERG current change (%, negative = inhibition) at 10uM [%] |
| --- | --- |
| Cn1cc(CCNCc2cn[nH]c2-c2ccc(-c3ccccc3)cc2)cn1 | -64.8 |
| Cc1ccc(S(=O)(=O)N2CCC(C(=O)OCc3c(C)noc3C)CC2)cc1C | -15.8 |
| Cl.c1cncc(CNCCc2c[nH]c3ccccc23)c1 | 4.01 |
| COc1ccc(Br)cc1C(=O)Nc1ccccc1N1CCN(C(=O)c2ccccc2)CC1 | -52.4 |
| CCCc1cc(=O)oc2cc(C)cc(OC(C)C(=O)NCC(O)c3ccccc3)c12 (stereo not drawn) | 7.42 |
| O=C(/C=C/c1ccc([N+](=O)[O-])cc1)Nc1cccnc1 | -62.7 |
| FC(F)(F)c1ccc(C2[C@H]3CN(CC4CCCCC4)[C@H](c4ccccc4)C34CC2(c2cccnc2)C4)cc1 (stereo partly drawn) | 0.391 |
| CSc1ncccc1C(=O)OCC(=O)NC(C)(C)C | 10.5 |
| COC(=O)CSc1[nH]c2ccccc2c1[N+](=O)[O-] | 7.33 |
| CCOc1ccc(S(=O)(=O)N2CCCCC2)cc1NS(=O)(=O)c1cccs1 | 4.67 |
| COc1ccc(N2CC(O)(c3ccc(C)cc3)[N+]3=C2CCCC3)cc1.[Br-] (stereo not drawn) | -38.9 |
| O=C(NC1=NCCS1)C1CC2CCC1C2 (stereo not drawn) | 2.05 |
| CN(CC(=O)Nc1ccc(S(N)(=O)=O)cc1)C1CCCCC1 | -1.84 |
| CN(C)CCCN(C(=O)c1ccc(S(=O)(=O)N2CCc3ccccc3C2)cc1)c1nc2c(F)cc(F)cc2s1.Cl | -15.2 |
| O=C(c1ccc(Cl)cc1)C1CCCN(Cc2ccon2)C1 (stereo not drawn) | -18 |
| Cc1cc(OCc2cc(C(=O)N(C)C3CCOC3)no2)cc(C)c1Cl (stereo not drawn) | -73.6 |
| Cc1ccc(-c2nc3cnccn3c2Nc2ccc3c(c2)OCCO3)o1 | -23.8 |
| Cc1cccnc1NC(=O)c1cccc(S(=O)(=O)NCc2ccccc2)c1 | -14.9 |
| CC(=O)Oc1ccc2oc(=O)c3c(c2c1)CCCN3C(=O)CN1CCN(c2ncccn2)CC1 | -7.91 |

| Structure (SMILES) | hERG current change (%, negative = inhibition) at 10uM [%] |
| --- | --- |
| CCCn1nc2cc(C(=O)NCc3ccc(OC(F)(F)F)cc3)ccc2c1OCC | 14.3 |
| COCCCNC(=O)[C@H]1N2C(=O)c3ccccc3C2SC1(C)C (stereo partly drawn) | 15.3 |
| Cc1ccc(NC(=O)CSc2nc3ccccc3c(=O)n2CCCN2CCCCC2)cc1Cl | -73.7 |
| COc1ccc(OC)c(NC(=O)Cc2coc3cc(C)cc(C)c23)c1 | 1.9 |
| COc1ccc(N(CC(O)Cn2cnc3ccccc32)S(=O)(=O)c2ccc(C)cc2)cc1 (stereo not drawn) | -58 |
| Cc1nn(C)c(Cl)c1CN1CCCC(CO)(Cc2ccccc2)C1 (stereo not drawn) | -6.66 |
| Cc1ccc(S(=O)(=O)N2CCOCC2)cc1NC(=O)CSc1ncccn1 | -4.68 |
| CC(=O)N1N=C(c2ccc(C)cc2)OC1c1cccnc1 (stereo not drawn) | 8.57 |
| COc1ccc(C)cc1NC(=O)C1CCCCC1C(=O)O (stereo not drawn) | 14.7 |
| CC(C(=O)N1c2ccc(F)cc2CCC1C)N1C(=O)c2ccccc2C1=O (stereo not drawn) | 2.72 |
| COCCn1c(SCC(=O)N2CCCC2)nc2c([nH]c3ccccc32)c1=O | -61.3 |
| CN(CCOc1cccc2ccccc12)Cc1ccccc1.O=C(O)C(=O)O | 0.659 |
| COc1ccc2c(C)c(CC(=O)N3C[C@H]4C[C@@H](C3)c3cccc(=O)n3C4)c(=O)oc2c1 | -32.4 |
| CC1CCN(c2nc3ccc(C(=O)NCCCN4CCCCC4C)cc3s2)CC1 (stereo not drawn) | -59 |
| Cc1nn(-c2ccc(Cl)cc2Cl)c(=O)c2ccccc12 | -11.3 |
| COc1ccc(F)cc1C(=O)C1CCCN(Cc2cccn2-c2ccccn2)C1 (stereo not drawn) | -83.5 |
| CCOC(=O)Cn1c2c(c(=N)c3c1CCC3)CCCC2.Cl | 18.5 |
| CC(=O)c1ccc(OCC(=O)NCc2ccc(F)cc2)cc1 | -11.5 |
| O=S(=O)(NCc1ccc(Cl)cc1)NCc1ccc(Cl)cc1 | 12.7 |

| Structure (SMILES) | hERG current change (%, negative = inhibition) at 10uM [%] |
| --- | --- |
| CCN(Cc1ccccc1)C(=O)c1cccnc1 | 2.64 |
| Cc1cccc(-c2cc3nc(C)cc(C)n3n2)c1 | 2.6 |
| CCN(CCNC(=O)CC1Oc2ccccc2NC1=O)c1ccccc1 (stereo not drawn) | 9.82 |
| Cc1ccccc1CC1(CO)CCCN(Cc2ccccc2Cl)C1 (stereo not drawn) | -25.6 |
| Cc1csc(SCC(=O)Nc2cccc3nsnc23)n1 | -14.8 |
| CC(Sc1nnc(-c2ccncc2)n1C)C(=O)NCC1CCCO1 (stereo not drawn) | 4.42 |
| Cc1nc(CNC(=O)C2CCC(=O)N(Cc3cccc(F)c3)C2)sc1C (stereo not drawn) | 5.68 |
| Cn1c(C(=O)OCC(=O)NCc2cccs2)cc2sccc21 | 3.37 |
| O=C(NCCCN1CCOCC1)c1cc2c([nH]c3ccccc32)c(-c2cccc(Br)c2)n1 | -40.8 |
| COc1ccc(C2=NOC(Cn3nc(C(=O)NCc4ccc(C)cc4)cc3-c3ccccc3)C2)cc1 (stereo not drawn) | 2.68 |
| CCOC(=O)c1nc(Nc2cc(Cl)ccc2OC)c2ccccc2n1 | 6.83 |
| COc1ccccc1-c1ccc(SCc2cccc(C)c2)nn1 | -26.6 |
| CCOC(=O)Cn1cnc2sc(C(=O)OC)c(C)c2c1=O | 11.1 |
| CCNC(=S)N1CCN(CC(=O)Nc2ccc(Br)cc2)CC1 | -61.4 |
| c1ccc(OCCCn2nnc(-c3ccc(N4CCOCC4)cc3)n2)cc1 | 15.4 |
| CCCOc1ccc2oc(=O)c3c(c2c1)CCCN3C(=O)CN1CCN(C(=O)c2ccco2)CC1 | -65.3 |
| CCCCCCc1ccc(N2C[C@H](CCCCC)[C@@H](CC(=O)NCc3ccc(OC)cc3)C2=O)cc1 | -16.6 |
| CCN(CC)CCN1C(=O)c2ccccc2NC1c1ccc(C)cc1 (stereo not drawn) | -66.1 |
| CC(Oc1ccc2ccc(=O)oc2c1)C(=O)NCCCn1ccnc1 (stereo not drawn) | 28.5 |
